# Records with an inconclusive call do not appear. Where a call stands in place of a potency, no number is given. The source made the active and inactive calls. Unless noted, calls follow the shape of the dose curve; as a rule, active = well fitted curve in the direction sought with a large enough effect in the repeat runs; inconclusive = weak or mixed curves; inactive = no such curve, though single readings can be large; an effect the other way counts as inactive or inconclusive.
# Assays:
# [1] = qHTS assay to identify small molecule antagonists of the estrogen receptor alpha (ER-alpha) signaling pathway using the BG1 cell line in the presence of 0.1 nM 17-beta-estradiol - cell viability counter screen (AID 1259241); also: nearly all actives have a fitted effect of over 40% in size
# Summary of the method: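 VM7Luc4E2 cells (endogenous ER-alpha, 4×ERE-luciferase), hormone-starved 5 days in charcoal-stripped FBS, were treated with compounds plus 0.1 nM 17beta-estradiol for 22 hr at 37C; viability read in same wells as CellTiter-Fluor live-cell protease fluorescence.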
# [2] = qHTS assay to identify small molecule antagonists of the androgen receptor (AR) signaling pathway using the MDA cell line in the presence of 0.5 nM R1881 - cell viability counter screen (AID 1259242); also: nearly all actives have a fitted effect of over 45% in size
# Summary of the method: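 Cells seeded at 3,000/well and allowed 5 hr at 37C, 0% CO2 before compound transfer and R1881 (0.5 nM final) addition; 16 hr later, live-cell protease fluorescence indicated cytotoxicity.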
# [3] = target: Estrogen receptor (Homo sapiens) (UniProt P03372); assay: qHTS assay to identify small molecule antagonists of the estrogen receptor alpha (ER-alpha) signaling pathway using the BG1 cell line in the presence of 0.1 nM 17-beta-estradiol (AID 1259244); also: nearly all actives have a fitted effect of over 50% in size; also: potency is read from the fitted curve at half-maximal effect
# Summary of the method: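 Luciferase signal from VM7Luc4E2 ERE-reporter cells, co-dosed with test compound and 0.1 nM final 17beta-estradiol for 22 h, read with ONE-Glo.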
# [4] = qHTS assay to identify small molecule HDAC inhibitors (AID 1259364); also: potency is read from the fitted curve at half-maximal effect;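 also: wild-type HCT-116 cells with endogenous class I/II HDAC activity; nearly all actives have a fitted effect of over 45% in size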
# Summary of the method: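 HCT-116 wt cells, 1,500/well, overnight attach. Compounds (DMSO) 2 h, 37 °C. HDAC-Glo I/II, 30 min RT. Luminescence.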
# [5] = qHTS assay to identify small molecule HDAC inhibitors - cell viability counter screen (AID 1259365); also: series mostly up to about 92 µM; nearly all actives have a fitted effect of over 50% in size
# Summary of the method: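 Wild-type HCT-116 cells were seeded at 1,500 per well, incubated overnight at 37 C, then exposed to compounds in DMSO for 2hr. Viability was read by CellTiter-Glo luminescence after 30min at room temperature.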
# [6] = qHTS assay to identify small molecule agonists of the sonic hedgehog signaling (Shh) pathway - cell viability counter screen (AID 1259366); also: nearly all actives have a fitted effect of over 50% in size; also: potency is read from the fitted curve at half-maximal effect
# Summary of the method: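 NIH/3T3-derived 3T3 Gli1-Luc cells (stable Gli1-responsive firefly luciferase reporter) were seeded, rested 4 hr at 37 C/5% CO2, then exposed to compounds in DMSO for 24 hr; viability was read by CellTiter-Fluor fluorescence in the same wells.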
# [7] = qHTS assay to identify small molecule antagonists of the sonic hedgehog signaling (Shh) pathway - cell viability counter screen (AID 1259367); also: nearly all actives have a fitted effect of over 55% in size; also: potency is read from the fitted curve at half-maximal effect
# Summary of the method: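 Fluorescence read-out (CellTiter-Fluor, 1 hr at 37C) taken after 23 hr compound treatment of 3T3 Gli1-Luc cells stimulated with conditioned medium. Cells were seeded at 2,000 per well and pre-incubated 4 hr.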
# [8] = qHTS assay to identify small molecule agonists of the sonic hedgehog signaling (Shh) pathway (AID 1259368; calls by dose curve; also: series mostly up to about 92 µM; nearly all actives have a fitted effect of over 15% in size)
# Summary of the method: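 Following a 24 hr incubation with DMSO-dissolved compounds at 37 C, 5% CO2, Gli1-Luc NIH/3T3-derived cells received luciferase reagent for 30 min at room temperature prior to luminescence measurement.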
# [9] = qHTS assay to identify small molecule antagonists of the sonic hedgehog signaling (Shh) pathway (AID 1259369; calls by dose curve; also: nearly all actives have a fitted effect of over 45% in size; also: potency is read from the fitted curve at half-maximal effect)
# Summary of the method: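 Read-out is luminescence from a firefly luciferase gene controlled by the Gli1 response element, in 3T3Gli1-Luc cells pre-incubated 4hr then exposed to compounds and conditioned medium for 24hr.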
# [10] = target: Estrogen receptor beta (Homo sapiens) (UniProt Q92731); assay: qHTS assay to identify small molecule antagonists of the estrogen receptor beta (ER-beta) signaling pathway (AID 1259378; active = well fitted inhibition curve with a large enough effect in the signal ratio in the repeat runs, not every such curve was filed as active; the % refers to the signal ratio)
# Summary of the method: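 ER-beta-UAS-bla HEK293T cells in 2% charcoal-stripped FBS medium treated with compound plus 1nM final 17-beta-estradiol for 16 hr at 37C. Beta-lactamase reporter read by FRET substrate fluorescence after 2 hours at room temperature.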
# [11] = qHTS assay to identify small molecule agonists of the androgen receptor (AR) signaling pathway in the presence of an antagonist - cell viability counter screen (AID 1259379);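 also: MDA-kb2 human breast cancer cells carrying an MMTV luciferase reporter; series mostly up to about 92 µM; nearly all actives have a fitted effect of over 25% in size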
# Summary of the method: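 Each compound was tested at 15 concentrations on MDA-kb2 cells in the presence of 3.0uM nilutamide. Viability was measured by CellTiter-Fluor fluorescence after a 16 hr incubation at 37C in a CO2-free atmosphere.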
# [12] = qHTS assay to identify small molecule agonists of the estrogen receptor beta (ER-beta) signaling pathway - cell viability counter screen (AID 1259380); also: nearly all actives have a fitted effect of over 30% in size
# Summary of the method: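 Compounds dissolved in DMSO were pin-transferred onto ER-beta-UAS-bla HEK293T cells that had settled 6 hr, and exposure ran 16 hr at 37C. Following the reporter read, CellTiter-Glo luminescence after 30 min at room temperature indicated cytotoxicity.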
# [13] = target: Estrogen receptor (Homo sapiens) (UniProt P03372); assay: qHTS assay to identify small molecule agonists of the estrogen receptor alpha (ER-alpha) signaling pathway in the presence of an antagonist (AID 1259383; calls by dose curve; also: top concentration of the series differs between compounds; nearly all actives have a fitted effect of over 15% in size)
# Summary of the method: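 Luminescent ERE-luciferase reporter, VM7Luc4E2 cells (endogenous ER-alpha); 10.0nM ICI-182,780 final; 15-point compound titration; 22hr at 37C; ONE-Glo, 30min RT.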
# [14] = qHTS assay to identify small molecule phospholipidosis (PLD) inducers (AID 1259344; active = well fitted curve in the direction sought with a large enough effect; an effect the other way counts as inactive or inconclusive)
# Summary of the method: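 Read-out is LipidTOX Red fluorescence (ex 595/em 615) imaged in HepG2 cells after 24 h compound exposure at 37 C, with Hoechst nuclear counterstain (ex 352/em 461) allowing per-cell normalisation.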
# [15] = qHTS assay to identify small molecule antagonists of the estrogen receptor beta (ER-beta) signaling pathway - cell viability counter screen (AID 1259382); also: series mostly up to about 92 µM; nearly all actives have a fitted effect of over 55% in size
# Summary of the method: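 CellTiter-Glo ATP luminescence measured after the LiveBLAzer read in the same wells; ER-beta-UAS-bla HEK293T cells, 16 hr compound treatment with 1nM 17-beta-estradiol agonist at 37C, 5% CO2.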
# [16] = qHTS assay to identify small molecule agonists or antagonists of the thyroid stimulating hormone receptor (TSHR) signaling pathway - wild type cell line counter screen (AID 1259384; calls by dose curve)
# Summary of the method: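 Wild-type Hek293 cells, 800/well, 18 h at 37C, then compound with Ro20-1724 for 30 min RT. cAMP by HTRF (cAMP-d2/anti-cAMP cryptate), 1 h RT, fluorescence read. 15 concentrations, triplicates.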
# [17] = target: Androgen receptor (Homo sapiens) (UniProt P10275); assay: qHTS assay to identify small molecule agonists of the androgen receptor (AR) signaling pathway in the presence of an antagonist (AID 1259381; calls by dose curve; also: nearly all actives have a fitted effect of over 15% in size)
# Summary of the method: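 Plated MDA-kb2 cells (3,000/well) were pre-incubated 5hr, given nilutamide (3.0uM final) or buffer, then dosed with compounds in DMSO at 15 concentrations. Luciferase activity was quantified by luminescence after 16hr at 37C.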
# [18] = target: Thyrotropin receptor (Homo sapiens) (UniProt P16473); assay: qHTS assay to identify small molecule antagonists of the thyroid stimulating hormone receptor (TSHR) signaling pathway (AID 1259385; calls by dose curve; also: nearly all actives have a fitted effect of over 20% in size)
# Summary of the method: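 TSHR-HEK293 cells (800/well) plated 18 h, then compounds with Ro20-1724 and TSH at 1.5 ng/mL final, 30 min at room temperature. cAMP quantified by HTRF (cAMP-d2/anti-cAMP-cryptate, 1 h); 15 concentrations in triplicate.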
# [19] = target: Estrogen receptor beta (Homo sapiens) (UniProt Q92731); assay: qHTS assay to identify small molecule agonists of the estrogen receptor beta (ER-beta) signaling pathway (AID 1259377; active = well fitted activation curve with a large enough effect in the signal ratio in the repeat runs, not every such curve was filed as active; the % refers to the signal ratio)
# Summary of the method: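 ER-beta-UAS-bla HEK293T (GripTite) cells carrying a UAS-driven beta-lactamase reporter, in medium with 2% charcoal-stripped FBS, were exposed to compounds for 16 hr at 37C; LiveBLAzer B/G FRET substrate was then added and fluorescence read after 2 hours at room temperature.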
# Chain of Estrogen receptor (Homo sapiens) (P03372 whole entry, looked up): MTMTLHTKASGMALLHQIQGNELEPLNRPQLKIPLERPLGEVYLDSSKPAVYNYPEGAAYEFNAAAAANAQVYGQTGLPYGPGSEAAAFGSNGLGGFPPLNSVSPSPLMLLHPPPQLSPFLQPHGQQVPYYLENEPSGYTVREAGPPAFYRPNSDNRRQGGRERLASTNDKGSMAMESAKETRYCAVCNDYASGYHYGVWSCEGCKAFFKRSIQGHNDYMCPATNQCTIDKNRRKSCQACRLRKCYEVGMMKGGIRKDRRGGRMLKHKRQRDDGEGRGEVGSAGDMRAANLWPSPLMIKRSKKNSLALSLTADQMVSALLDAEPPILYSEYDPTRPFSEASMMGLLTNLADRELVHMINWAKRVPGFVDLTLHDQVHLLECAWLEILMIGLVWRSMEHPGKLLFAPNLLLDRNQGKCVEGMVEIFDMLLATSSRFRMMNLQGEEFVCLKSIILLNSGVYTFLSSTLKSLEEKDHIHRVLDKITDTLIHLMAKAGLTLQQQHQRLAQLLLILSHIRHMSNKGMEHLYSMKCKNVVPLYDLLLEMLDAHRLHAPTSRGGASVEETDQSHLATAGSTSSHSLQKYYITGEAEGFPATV
# Chain of Thyrotropin receptor (Homo sapiens) (P16473 whole entry, looked up): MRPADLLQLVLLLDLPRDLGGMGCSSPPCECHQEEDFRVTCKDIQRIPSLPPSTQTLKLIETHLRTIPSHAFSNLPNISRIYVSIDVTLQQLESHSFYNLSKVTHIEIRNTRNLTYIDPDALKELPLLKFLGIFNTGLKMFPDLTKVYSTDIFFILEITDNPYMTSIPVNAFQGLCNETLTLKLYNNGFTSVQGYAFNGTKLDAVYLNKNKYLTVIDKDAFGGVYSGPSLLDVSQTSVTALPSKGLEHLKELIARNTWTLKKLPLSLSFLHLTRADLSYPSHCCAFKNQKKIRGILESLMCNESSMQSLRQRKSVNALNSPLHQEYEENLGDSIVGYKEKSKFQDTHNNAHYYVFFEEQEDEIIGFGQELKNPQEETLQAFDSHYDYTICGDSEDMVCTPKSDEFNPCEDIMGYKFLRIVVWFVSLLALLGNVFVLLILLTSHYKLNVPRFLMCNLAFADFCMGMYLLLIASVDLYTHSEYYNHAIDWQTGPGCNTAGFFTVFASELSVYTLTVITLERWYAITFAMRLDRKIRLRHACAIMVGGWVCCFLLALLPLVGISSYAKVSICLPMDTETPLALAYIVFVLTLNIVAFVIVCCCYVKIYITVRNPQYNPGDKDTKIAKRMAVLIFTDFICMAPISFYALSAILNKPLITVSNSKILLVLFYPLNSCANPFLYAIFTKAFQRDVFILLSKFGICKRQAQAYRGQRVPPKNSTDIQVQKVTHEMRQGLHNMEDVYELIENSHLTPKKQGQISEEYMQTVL
# Chain of Estrogen receptor beta (Homo sapiens) (Q92731 whole entry, looked up): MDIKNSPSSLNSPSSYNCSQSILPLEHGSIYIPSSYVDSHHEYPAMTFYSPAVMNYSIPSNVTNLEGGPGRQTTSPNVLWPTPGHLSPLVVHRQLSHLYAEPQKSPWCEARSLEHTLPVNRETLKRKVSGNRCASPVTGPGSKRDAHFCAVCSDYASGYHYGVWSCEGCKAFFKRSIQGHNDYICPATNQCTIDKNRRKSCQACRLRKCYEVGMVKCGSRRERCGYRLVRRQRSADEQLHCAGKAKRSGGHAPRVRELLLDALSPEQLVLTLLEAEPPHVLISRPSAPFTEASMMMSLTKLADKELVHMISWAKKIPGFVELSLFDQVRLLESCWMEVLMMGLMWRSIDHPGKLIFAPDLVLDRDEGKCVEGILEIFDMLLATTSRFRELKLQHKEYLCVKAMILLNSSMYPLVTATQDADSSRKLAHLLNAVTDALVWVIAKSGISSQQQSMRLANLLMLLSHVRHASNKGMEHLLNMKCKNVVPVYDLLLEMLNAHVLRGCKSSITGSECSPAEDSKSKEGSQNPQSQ
# Chain of Androgen receptor (Homo sapiens) (P10275 whole entry, looked up): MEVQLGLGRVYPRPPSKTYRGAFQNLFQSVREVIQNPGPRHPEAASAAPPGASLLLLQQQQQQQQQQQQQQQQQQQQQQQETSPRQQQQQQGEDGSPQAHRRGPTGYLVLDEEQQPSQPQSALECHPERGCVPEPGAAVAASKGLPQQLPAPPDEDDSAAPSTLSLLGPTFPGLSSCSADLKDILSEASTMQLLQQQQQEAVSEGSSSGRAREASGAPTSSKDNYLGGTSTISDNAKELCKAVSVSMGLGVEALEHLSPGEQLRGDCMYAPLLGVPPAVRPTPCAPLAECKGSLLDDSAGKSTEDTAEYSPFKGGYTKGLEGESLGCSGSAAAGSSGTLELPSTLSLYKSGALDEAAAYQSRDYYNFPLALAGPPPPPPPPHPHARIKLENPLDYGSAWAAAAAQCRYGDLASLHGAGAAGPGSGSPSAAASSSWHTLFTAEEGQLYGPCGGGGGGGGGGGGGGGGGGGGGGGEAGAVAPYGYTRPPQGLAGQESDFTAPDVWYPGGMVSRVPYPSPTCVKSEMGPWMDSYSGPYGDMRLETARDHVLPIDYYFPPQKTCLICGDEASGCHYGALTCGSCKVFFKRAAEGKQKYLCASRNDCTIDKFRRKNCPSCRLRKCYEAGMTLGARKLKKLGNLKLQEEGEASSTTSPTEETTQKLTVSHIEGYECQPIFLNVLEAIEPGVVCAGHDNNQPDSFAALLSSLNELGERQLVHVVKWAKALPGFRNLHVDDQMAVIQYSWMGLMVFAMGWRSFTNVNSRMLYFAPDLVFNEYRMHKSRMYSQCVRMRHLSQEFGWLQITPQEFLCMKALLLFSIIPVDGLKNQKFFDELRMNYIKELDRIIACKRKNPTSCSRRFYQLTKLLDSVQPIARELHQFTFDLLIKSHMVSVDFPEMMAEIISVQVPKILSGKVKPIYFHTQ
SMILES,outcome [1],outcome [2],Potency [3],Potency [4],outcome [5],Potency [6],Potency [7],outcome [8],Potency [9],Potency [10],Potency [11],Potency [12],Potency [13],outcome [14],Potency [15],Potency [16],Potency [17],Potency [18],outcome [19]
ClC(Cl)(Cl)C(Cl)(Cl)Cl,inactive,inactive,inactive,inactive,inactive,inactive,inactive,inactive,inactive,inactive,inactive,inactive,inactive,–,–,–,–,–,–
N#Cc1c(Cl)cccc1Cl,inactive,inactive,inactive,inactive,inactive,inactive,inactive,inactive,inactive,inactive,inactive,inactive,inactive,–,–,–,–,–,–
Cc1ncc2n1-c1ccc(Cl)cc1C(c1ccccc1F)=NC2,inactive,inactive,10.6 µM (active),inactive,inactive,inactive,inactive,inactive,–,–,inactive,inactive,–,inactive,inactive,inactive,–,–,–
CCOC(=O)CP(=O)(OCC)OCC,inactive,inactive,inactive,inactive,inactive,inactive,inactive,inactive,inactive,inactive,inactive,inactive,inactive,–,inactive,inactive,–,–,–
Nc1c(Br)cc([N+](=O)[O-])cc1[N+](=O)[O-],inactive,inactive,inactive,inactive,inactive,–,inactive,inactive,31 µM (active),–,–,–,–,–,–,inactive,inactive,inactive,–
CNC(=O)Oc1ccc(N(C)C)c(C)c1,inactive,inactive,inactive,inactive,inactive,inactive,inactive,inactive,–,–,inactive,inactive,inactive,–,inactive,inactive,–,inactive,–
CCOP(=S)(OCC)Oc1nc(Cl)n(C(C)C)n1,inactive,inactive,inactive,inactive,inactive,–,inactive,inactive,–,–,inactive,inactive,inactive,–,inactive,inactive,–,–,–
CSc1nc(N=[N+]=[N-])nc(NC(C)C)n1,inactive,inactive,inactive,inactive,inactive,inactive,inactive,inactive,–,–,inactive,inactive,inactive,–,inactive,inactive,–,–,–
CC(=O)C(Cl)Cl,inactive,inactive,inactive,inactive,inactive,–,inactive,inactive,inactive,–,inactive,inactive,inactive,–,inactive,inactive,–,inactive,–
C=C(C)CN(CC)c1c([N+](=O)[O-])cc(C(F)(F)F)cc1[N+](=O)[O-],inactive,inactive,inactive,inactive,inactive,–,inactive,inactive,–,inactive,inactive,inactive,inactive,–,–,–,–,–,inactive
CCOP(=S)(OCC)SCSP(=S)(OCC)OCC,inactive,inactive,inactive,inactive,inactive,–,inactive,inactive,inactive,–,inactive,–,inactive,–,inactive,inactive,–,–,inactive
COc1cc(C[C@@H](C)N)c(OC)cc1C,inactive,inactive,inactive,inactive,inactive,–,inactive,inactive,inactive,inactive,inactive,–,inactive,–,–,inactive,–,–,inactive
OCCBr,inactive,inactive,inactive,inactive,inactive,–,inactive,inactive,–,inactive,inactive,–,inactive,–,inactive,inactive,–,inactive,inactive
Cc1cccc(C#N)c1,inactive,inactive,inactive,inactive,inactive,inactive,inactive,–,inactive,inactive,inactive,–,–,–,–,inactive,–,inactive,–
c1cc[c]([Hg][c]2ccccc2)cc1,inactive,inactive,inactive,2.43 µM (active),inactive,–,–,inactive,0.545 µM (active),inactive,inactive,–,–,–,–,inactive,inactive,inactive,–
CCC/C(=N\OCC)C1=C(O)CC(CC(C)SCC)CC1=O (centres undefined),inactive,inactive,inactive,inactive,inactive,inactive,–,inactive,30.8 µM (active),inactive,inactive,inactive,inactive,–,–,inactive,–,inactive,–
CCC(Cl)[N+](=O)[O-] (centres undefined),inactive,inactive,inactive,inactive,inactive,–,inactive,inactive,inactive,inactive,inactive,–,–,–,inactive,inactive,–,–,inactive
COc1cc(OC)nc(NC(=O)NS(=O)(=O)c2ncccc2C(=O)N(C)C)n1,inactive,inactive,inactive,inactive,inactive,inactive,inactive,–,inactive,inactive,inactive,inactive,inactive,–,inactive,inactive,–,inactive,–
Nc1cc(Cl)ccc1O,inactive,inactive,inactive,inactive,inactive,59.1 µM (active),29.6 µM (active),–,1.67 µM (active),–,inactive,–,inactive,–,inactive,inactive,–,inactive,–
O=S(=O)(O)C(F)(F)C(F)(F)C(F)(F)C(F)(F)C(F)(F)C(F)(F)F,inactive,inactive,inactive,inactive,inactive,inactive,inactive,–,inactive,–,inactive,inactive,inactive,–,inactive,inactive,–,–,–
O=C1CN2CCOC2(c2ccccc2Cl)c2cc(Cl)ccc2N1 (centres undefined),inactive,inactive,inactive,inactive,inactive,inactive,inactive,–,inactive,–,inactive,inactive,–,–,inactive,inactive,–,inactive,–
CC1(C)CON(Cc2ccccc2Cl)C1=O,inactive,inactive,inactive,inactive,inactive,–,inactive,inactive,–,inactive,inactive,inactive,inactive,–,inactive,inactive,–,inactive,inactive
COC(=O)c1ccccc1S(=O)(=O)NC(=O)N(C)c1nc(C)nc(OC)n1,inactive,inactive,inactive,inactive,inactive,inactive,inactive,–,–,–,inactive,inactive,inactive,–,inactive,–,–,–,–
O=c1oc2ccccc2c(O)c1C1CCCc2ccccc21 (centres undefined),inactive,inactive,inactive,inactive,inactive,inactive,inactive,–,inactive,inactive,inactive,–,inactive,–,inactive,–,–,–,inactive
CCC1(c2ccccc2)C(=O)N=C(O)NC1=O (centres undefined),inactive,inactive,inactive,inactive,–,inactive,inactive,inactive,inactive,inactive,inactive,inactive,inactive,–,–,inactive,–,inactive,inactive

# From PubChem BioAssay (Tox21)
